Assays:
Assay in all cases: PBM; 200 nM protein, PBS
Conditions in all cases: dsDNA, one strand shown
HOXC9 [1] = target: HOXC9 (Homo sapiens, UniProt P31274 178-260, K195R)
HOXC9 [2] = target: HOXC9 (Homo sapiens, UniProt P31274 178-260)
HOXD13 [3] = target: HOXD13 (Homo sapiens, UniProt P35453 263-343, T313R)
HOXC9 [4] = target: HOXC9 (Homo sapiens, UniProt P31274 178-260, R193K)
HOXD13 [5] = target: HOXD13 (Homo sapiens, UniProt P35453 263-343)
PROP1 [6] = target: PROP1 (Homo sapiens, UniProt O75360 56-141)
PROP1 (Homo sapiens, UniProt O75360 56-141), sequence (O75360 56-141): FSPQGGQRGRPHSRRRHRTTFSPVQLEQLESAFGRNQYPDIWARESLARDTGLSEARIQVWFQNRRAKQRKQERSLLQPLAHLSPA

PROP1 [7] = target: PROP1 (Homo sapiens, UniProt O75360 56-141, R99H)
PROP1 (Homo sapiens, UniProt O75360 56-141, R99H), sequence (O75360 56-141 R99H): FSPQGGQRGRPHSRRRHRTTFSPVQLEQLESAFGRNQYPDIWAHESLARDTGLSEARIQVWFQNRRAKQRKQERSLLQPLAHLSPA

HOXD13 [8] = target: HOXD13 (Homo sapiens, UniProt P35453 263-343, T313A)
HOXD13 (Homo sapiens, UniProt P35453 263-343, T313A), sequence (P35453 263-343 T313A): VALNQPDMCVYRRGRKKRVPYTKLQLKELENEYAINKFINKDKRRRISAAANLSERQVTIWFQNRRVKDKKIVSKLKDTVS

HOXC9 [9] = target: HOXC9 (Homo sapiens, UniProt P31274 178-260, R222W)
HOXC9 (Homo sapiens, UniProt P31274 178-260, R222W), sequence (P31274 178-260 R222W): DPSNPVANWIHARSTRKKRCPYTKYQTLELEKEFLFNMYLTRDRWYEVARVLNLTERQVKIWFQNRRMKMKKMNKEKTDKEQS

PROP1 [10] = target: PROP1 (Homo sapiens, UniProt O75360 56-141, F88S)
PROP1 (Homo sapiens, UniProt O75360 56-141, F88S), sequence (O75360 56-141 F88S): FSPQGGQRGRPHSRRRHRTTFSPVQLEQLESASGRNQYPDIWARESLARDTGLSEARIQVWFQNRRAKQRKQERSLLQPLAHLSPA

PITX2 = PITX2 (Homo sapiens, UniProt Q99697 72-157)
NKX2-6 = target: T1, NKX2-6 (Homo sapiens, UniProt A6NCS4 118-204, R150C)
T1 sequence: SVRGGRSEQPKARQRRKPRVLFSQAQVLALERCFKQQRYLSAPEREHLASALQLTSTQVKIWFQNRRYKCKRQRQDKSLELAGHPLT

ALX1 [11] = target: ALX1 (Homo sapiens, UniProt Q15699 118-204, L144V)
ALX1 (Homo sapiens, UniProt Q15699 118-204, L144V), sequence (Q15699 118-204 L144V): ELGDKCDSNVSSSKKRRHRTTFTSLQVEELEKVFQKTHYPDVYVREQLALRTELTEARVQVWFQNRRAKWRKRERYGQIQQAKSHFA

ALX1 [12] = target: ALX1 (Homo sapiens, UniProt Q15699 118-204, L144R)
ALX1 (Homo sapiens, UniProt Q15699 118-204, L144R), sequence (Q15699 118-204 L144R): as the sequence (Q15699 118-204 L144V) above, with V27R counted along it

ALX1 [13] = target: ALX1 (Homo sapiens, UniProt Q15699 118-204)
ALX1 (Homo sapiens, UniProt Q15699 118-204), sequence (Q15699 118-204): as the sequence (Q15699 118-204 L144V) above, with V27L counted along it

HOXA2 [14] = target: HOXA2 (Homo sapiens, UniProt O43364 129-215, R185T)
HOXA2 (Homo sapiens, UniProt O43364 129-215, R185T), sequence (O43364 129-215 R185T): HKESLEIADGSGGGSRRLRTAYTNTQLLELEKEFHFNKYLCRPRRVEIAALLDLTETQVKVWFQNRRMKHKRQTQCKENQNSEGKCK

HOXA2 [15] = target: HOXA2 (Homo sapiens, UniProt O43364 129-215, Y150S)
HOXA2 (Homo sapiens, UniProt O43364 129-215, Y150S), sequence (O43364 129-215 Y150S): as the sequence (O43364 129-215 R185T) above, with Y22S, T57R counted along it

HOXA2 [16] = target: HOXA2 (Homo sapiens, UniProt O43364 129-215)
HOXA2 (Homo sapiens, UniProt O43364 129-215), sequence (O43364 129-215): as the sequence (O43364 129-215 R185T) above, with T57R counted along it

HOXC9 (Homo sapiens, UniProt P31274 178-260, K195R), sequence (P31274 178-260 K195R): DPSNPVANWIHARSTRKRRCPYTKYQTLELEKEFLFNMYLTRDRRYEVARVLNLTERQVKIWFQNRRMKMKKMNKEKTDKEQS
HOXC9 (Homo sapiens, UniProt P31274 178-260, R193K), sequence (P31274 178-260 R193K): as the sequence (P31274 178-260 R222W) above, with R16K, W45R counted along it
HOXC9 (Homo sapiens, UniProt P31274 178-260), sequence (P31274 178-260): as the sequence (P31274 178-260 R222W) above, with W45R counted along it
HOXD13 (Homo sapiens, UniProt P35453 263-343, T313R), sequence (P35453 263-343 T313R): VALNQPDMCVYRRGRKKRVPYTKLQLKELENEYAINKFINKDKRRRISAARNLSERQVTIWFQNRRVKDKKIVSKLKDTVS
HOXD13 (Homo sapiens, UniProt P35453 263-343), sequence (P35453 263-343): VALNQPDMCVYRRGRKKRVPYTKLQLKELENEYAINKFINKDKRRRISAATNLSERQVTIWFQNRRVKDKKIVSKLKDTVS

AGCCGTGG
binding signal (HOXC9 [1]): 9.64 upbm affinity estimate (log intensity, higher = more binding, comparable within an allelic series) | binding signal (HOXC9 [2]): 9.68 upbm affinity estimate (log intensity, higher = more binding, comparable within an allelic series) | binding signal (HOXD13 [3]): 9.67 upbm affinity estimate (log intensity, higher = more binding, comparable within an allelic series) | binding signal (HOXC9 [4]): 9.58 upbm affinity estimate (log intensity, higher = more binding, comparable within an allelic series) | binding signal (HOXD13 [5]): 9.7 upbm affinity estimate (log intensity, higher = more binding, comparable within an allelic series) | binding signal (PROP1 [6]): 6.79 upbm affinity estimate (log intensity, higher = more binding, comparable within an allelic series) | binding signal (PROP1 [7]): 6.82 upbm affinity estimate (log intensity, higher = more binding, comparable within an allelic series) | binding signal (HOXD13 [8]): 9.83 upbm affinity estimate (log intensity, higher = more binding, comparable within an allelic series) | binding signal (HOXC9 [9]): 9.77 upbm affinity estimate (log intensity, higher = more binding, comparable within an allelic series) | binding signal (PROP1 [10]): 6.72 upbm affinity estimate (log intensity, higher = more binding, comparable within an allelic series)

GCAGCGCC
binding signal (HOXC9 [1]): 9.72 upbm affinity estimate (log intensity, higher = more binding, comparable within an allelic series) | binding signal (HOXC9 [2]): 9.88 upbm affinity estimate (log intensity, higher = more binding, comparable within an allelic series) | binding signal (HOXD13 [3]): 9.55 upbm affinity estimate (log intensity, higher = more binding, comparable within an allelic series) | binding signal (PITX2): 7.75 upbm affinity estimate (log intensity, higher = more binding, comparable within an allelic series) | binding signal (HOXC9 [4]): 9.72 upbm affinity estimate (log intensity, higher = more binding, comparable within an allelic series) | binding signal (HOXD13 [5]): 9.61 upbm affinity estimate (log intensity, higher = more binding, comparable within an allelic series) | binding signal (HOXD13 [8]): 9.59 upbm affinity estimate (log intensity, higher = more binding, comparable within an allelic series) | binding signal (HOXC9 [9]): 9.72 upbm affinity estimate (log intensity, higher = more binding, comparable within an allelic series)

CCGGGTAC
binding signal (HOXC9 [1]): 9.59 upbm affinity estimate (log intensity, higher = more binding, comparable within an allelic series) | binding signal (NKX2-6): 9.58 upbm affinity estimate (log intensity, higher = more binding, comparable within an allelic series) | binding signal (HOXC9 [2]): 9.74 upbm affinity estimate (log intensity, higher = more binding, comparable within an allelic series) | binding signal (ALX1 [11]): 6.43 upbm affinity estimate (log intensity, higher = more binding, comparable within an allelic series) | binding signal (HOXC9 [4]): 9.61 upbm affinity estimate (log intensity, higher = more binding, comparable within an allelic series) | binding signal (ALX1 [12]): 6.2 upbm affinity estimate (log intensity, higher = more binding, comparable within an allelic series) | binding signal (HOXC9 [9]): 9.63 upbm affinity estimate (log intensity, higher = more binding, comparable within an allelic series) | binding signal (ALX1 [13]): 6.38 upbm affinity estimate (log intensity, higher = more binding, comparable within an allelic series)

ATATGAAA
binding signal (HOXC9 [1]): 11.4 upbm affinity estimate (log intensity, higher = more binding, comparable within an allelic series) | binding signal (HOXC9 [2]): 11.3 upbm affinity estimate (log intensity, higher = more binding, comparable within an allelic series) | binding signal (HOXC9 [4]): 11.4 upbm affinity estimate (log intensity, higher = more binding, comparable within an allelic series)

ATTTGTTC
binding signal (HOXC9 [1]): 11 upbm affinity estimate (log intensity, higher = more binding, comparable within an allelic series) | binding signal (HOXA2 [14]): 9.37 upbm affinity estimate (log intensity, higher = more binding, comparable within an allelic series) | binding signal (HOXC9 [2]): 10.9 upbm affinity estimate (log intensity, higher = more binding, comparable within an allelic series) | binding signal (HOXC9 [4]): 11 upbm affinity estimate (log intensity, higher = more binding, comparable within an allelic series) | binding signal (HOXA2 [15]): 10.8 upbm affinity estimate (log intensity, higher = more binding, comparable within an allelic series) | binding signal (HOXA2 [16]): 9.22 upbm affinity estimate (log intensity, higher = more binding, comparable within an allelic series)

CCCCAGCC
binding signal (HOXC9 [1]): 9.49 upbm affinity estimate (log intensity, higher = more binding, comparable within an allelic series) | binding signal (HOXC9 [2]): 9.68 upbm affinity estimate (log intensity, higher = more binding, comparable within an allelic series) | binding signal (HOXC9 [4]): 9.69 upbm affinity estimate (log intensity, higher = more binding, comparable within an allelic series) | binding signal (HOXC9 [9]): 9.68 upbm affinity estimate (log intensity, higher = more binding, comparable within an allelic series)

CGGTGCCA
binding signal (HOXC9 [1]): 9.43 upbm affinity estimate (log intensity, higher = more binding, comparable within an allelic series) | binding signal (HOXC9 [2]): 9.52 upbm affinity estimate (log intensity, higher = more binding, comparable within an allelic series) | binding signal (HOXC9 [4]): 9.49 upbm affinity estimate (log intensity, higher = more binding, comparable within an allelic series) | binding signal (PROP1 [6]): 6.41 upbm affinity estimate (log intensity, higher = more binding, comparable within an allelic series) | binding signal (PROP1 [7]): 6.46 upbm affinity estimate (log intensity, higher = more binding, comparable within an allelic series) | binding signal (HOXC9 [9]): 9.58 upbm affinity estimate (log intensity, higher = more binding, comparable within an allelic series) | binding signal (PROP1 [10]): 6.5 upbm affinity estimate (log intensity, higher = more binding, comparable within an allelic series)

ATAGTCAA
binding signal (HOXC9 [1]): 10.7 upbm affinity estimate (log intensity, higher = more binding, comparable within an allelic series) | binding signal (HOXC9 [2]): 10.7 upbm affinity estimate (log intensity, higher = more binding, comparable within an allelic series) | binding signal (HOXC9 [4]): 10.8 upbm affinity estimate (log intensity, higher = more binding, comparable within an allelic series)

ATTATCGG
binding signal (HOXC9 [1]): 11.3 upbm affinity estimate (log intensity, higher = more binding, comparable within an allelic series) | binding signal (HOXC9 [2]): 11.5 upbm affinity estimate (log intensity, higher = more binding, comparable within an allelic series) | binding signal (HOXC9 [4]): 11.4 upbm affinity estimate (log intensity, higher = more binding, comparable within an allelic series)

CGGTCCAG
binding signal (HOXC9 [1]): 9.64 upbm affinity estimate (log intensity, higher = more binding, comparable within an allelic series) | binding signal (HOXC9 [2]): 9.66 upbm affinity estimate (log intensity, higher = more binding, comparable within an allelic series) | binding signal (HOXC9 [4]): 9.64 upbm affinity estimate (log intensity, higher = more binding, comparable within an allelic series) | binding signal (HOXC9 [9]): 9.63 upbm affinity estimate (log intensity, higher = more binding, comparable within an allelic series)

AGCCCGGC
binding signal (HOXC9 [1]): 9.63 upbm affinity estimate (log intensity, higher = more binding, comparable within an allelic series) | binding signal (HOXC9 [2]): 9.75 upbm affinity estimate (log intensity, higher = more binding, comparable within an allelic series) | binding signal (HOXC9 [4]): 9.64 upbm affinity estimate (log intensity, higher = more binding, comparable within an allelic series) | binding signal (HOXC9 [9]): 9.67 upbm affinity estimate (log intensity, higher = more binding, comparable within an allelic series)

CTATAGAA
binding signal (HOXC9 [1]): 11.1 upbm affinity estimate (log intensity, higher = more binding, comparable within an allelic series) | binding signal (HOXC9 [2]): 11 upbm affinity estimate (log intensity, higher = more binding, comparable within an allelic series) | binding signal (HOXC9 [4]): 11.1 upbm affinity estimate (log intensity, higher = more binding, comparable within an allelic series)

TTCATAAA
binding signal (HOXC9 [1]): 11.7 upbm affinity estimate (log intensity, higher = more binding, comparable within an allelic series) | binding signal (HOXC9 [2]): 11.7 upbm affinity estimate (log intensity, higher = more binding, comparable within an allelic series) | binding signal (HOXC9 [4]): 11.7 upbm affinity estimate (log intensity, higher = more binding, comparable within an allelic series)

GAGAGCTC
binding signal (HOXC9 [1]): 9.48 upbm affinity estimate (log intensity, higher = more binding, comparable within an allelic series) | binding signal (HOXC9 [2]): 9.56 upbm affinity estimate (log intensity, higher = more binding, comparable within an allelic series) | binding signal (HOXC9 [4]): 9.3 upbm affinity estimate (log intensity, higher = more binding, comparable within an allelic series) | binding signal (HOXC9 [9]): 9.65 upbm affinity estimate (log intensity, higher = more binding, comparable within an allelic series)

ATATTGCA
binding signal (HOXC9 [1]): 11.2 upbm affinity estimate (log intensity, higher = more binding, comparable within an allelic series) | binding signal (HOXC9 [2]): 11.2 upbm affinity estimate (log intensity, higher = more binding, comparable within an allelic series) | binding signal (HOXC9 [4]): 11.3 upbm affinity estimate (log intensity, higher = more binding, comparable within an allelic series)

AGACCAGG
binding signal (HOXC9 [1]): 9.63 upbm affinity estimate (log intensity, higher = more binding, comparable within an allelic series) | binding signal (HOXC9 [2]): 9.68 upbm affinity estimate (log intensity, higher = more binding, comparable within an allelic series) | binding signal (HOXC9 [4]): 9.61 upbm affinity estimate (log intensity, higher = more binding, comparable within an allelic series) | binding signal (HOXC9 [9]): 9.71 upbm affinity estimate (log intensity, higher = more binding, comparable within an allelic series)

ATGTTAAC
binding signal (HOXC9 [1]): 11.1 upbm affinity estimate (log intensity, higher = more binding, comparable within an allelic series) | binding signal (HOXC9 [2]): 11.1 upbm affinity estimate (log intensity, higher = more binding, comparable within an allelic series) | binding signal (HOXC9 [4]): 11.1 upbm affinity estimate (log intensity, higher = more binding, comparable within an allelic series)

ACGCCATA
binding signal (HOXC9 [1]): 11 upbm affinity estimate (log intensity, higher = more binding, comparable within an allelic series) | binding signal (HOXC9 [2]): 10.9 upbm affinity estimate (log intensity, higher = more binding, comparable within an allelic series) | binding signal (HOXC9 [4]): 11 upbm affinity estimate (log intensity, higher = more binding, comparable within an allelic series) | binding signal (HOXC9 [9]): 10.2 upbm affinity estimate (log intensity, higher = more binding, comparable within an allelic series)

TGATTGCA
binding signal (HOXC9 [1]): 11.1 upbm affinity estimate (log intensity, higher = more binding, comparable within an allelic series) | binding signal (HOXC9 [2]): 11 upbm affinity estimate (log intensity, higher = more binding, comparable within an allelic series) | binding signal (HOXC9 [4]): 11.2 upbm affinity estimate (log intensity, higher = more binding, comparable within an allelic series)

CGTTAAAG
binding signal (HOXC9 [1]): 11.3 upbm affinity estimate (log intensity, higher = more binding, comparable within an allelic series) | binding signal (HOXC9 [2]): 11.4 upbm affinity estimate (log intensity, higher = more binding, comparable within an allelic series) | binding signal (HOXC9 [4]): 11.3 upbm affinity estimate (log intensity, higher = more binding, comparable within an allelic series)

AGGGACCC
binding signal (HOXC9 [1]): 9.58 upbm affinity estimate (log intensity, higher = more binding, comparable within an allelic series) | binding signal (HOXC9 [2]): 9.44 upbm affinity estimate (log intensity, higher = more binding, comparable within an allelic series) | binding signal (HOXC9 [4]): 9.63 upbm affinity estimate (log intensity, higher = more binding, comparable within an allelic series) | binding signal (HOXC9 [9]): 9.54 upbm affinity estimate (log intensity, higher = more binding, comparable within an allelic series)

From paper PMC11006913
